Active and inactive are the calls of the source.

We go through 4 molecules from PubChem BioAssay.

Assay [1] can be described thus: E. coli DRC41 culture turbidity changes, primary screen, E. coli filamentation inducer project, strain DRC41, OD650, 48 h (AID 1152).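 Note: E. coli MC1000 strain DRC41 lacking acrAB efflux pump and sulA.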 Particulars: E. coli DRC41 (acrAB sulA), higher = more signal, called active from +8 up or from −8 down.
Assay [2] can be described thus: small-molecule binders of probe aLefty1, primary screen, biochemical, small-molecule microarray, 635/667 nm fluorescence (AID 1153).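 Note: score merges spot fluorescence with signal-to-noise ratio from the scanned slide images.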 The settings on record: higher = more signal.
Assay [3] in a line: PSAC antagonists in infected red cells, primary screen, cell-based, P. falciparum Indochina, OD700, 1 h (AID 1154). Particulars: P. falciparum Indochina infected RBC osmotic lysis, higher = more signal, called active from +8 up or from −8 down.
Assay [4] is described as follows: PSAC antagonists in infected red cells, primary screen, cell-based, P. falciparum Indochina, OD700, 2 h (AID 1155).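 Note: lysis reports solute entry through the parasite surface anion channel PSAC; channel blockers reduce lysis of infected cells.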 The settings on record: P. falciparum Indochina infected erythrocytes, osmotic lysis OD700; higher = more signal, called active from +8 up or from −8 down.
A short description of assay [5]: osmotic lysis modulators in infected erythrocytes, primary screen, PSAC antagonist project, cell-based, P. falciparum Indochina, OD700, 3 h (AID 1156). The settings on record: higher = more signal, called active from +8 up or from −8 down.
Assay [6] can be described thus: PSAC antagonists in infected red cells, primary screen, cell-based, P. falciparum Indochina, OD700, 18 h (AID 1157). Particulars: P. falciparum Indochina infected erythrocytes, osmotic lysis OD700, 18 h; higher = more signal, called active from +8 up or from −8 down.
Assay [7] is described as follows: modulators of S6 phosphorylation in cells, primary screen, cell-based, A549, cytoblot, luminescence, serum-stimulated (AID 1158).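 Note: serum-stimulated A549 lung adenocarcinoma cells; signal is phosphorylated S6 detected by cytoblot immunostaining with HRP secondary.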 The settings on record: A549 phospho-S6 cytoblot, 5 h, higher = more signal.
Assay [8] concerns the target NADPH oxidase 2 (Homo sapiens) (UniProt P04839). Description: NOX2-dependent H2O2 signal modulators, primary screen, NOX inhibitor project, cell-based, HEK293-NOX2, PMA-stimulated, Amplex Red fluorescence (AID 1159). Note: test concentration not given here. Particulars: 45 min, higher = more signal, called active from +8 up or from −8 down.
The target of assay [9] is NADPH oxidase 4 (Homo sapiens) (UniProt Q9NPH5). Description: NOX4-dependent H2O2 signal modulators, primary screen, NOX inhibitor project, cell-based, HEK293-NOX4, tetracycline-induced, Amplex Red fluorescence (AID 1160). The settings on record: 45 min, higher = more signal, called active from +8 up or from −8 down.
NADPH oxidase 4 (Homo sapiens), sequence (Q9NPH5 whole entry, looked up): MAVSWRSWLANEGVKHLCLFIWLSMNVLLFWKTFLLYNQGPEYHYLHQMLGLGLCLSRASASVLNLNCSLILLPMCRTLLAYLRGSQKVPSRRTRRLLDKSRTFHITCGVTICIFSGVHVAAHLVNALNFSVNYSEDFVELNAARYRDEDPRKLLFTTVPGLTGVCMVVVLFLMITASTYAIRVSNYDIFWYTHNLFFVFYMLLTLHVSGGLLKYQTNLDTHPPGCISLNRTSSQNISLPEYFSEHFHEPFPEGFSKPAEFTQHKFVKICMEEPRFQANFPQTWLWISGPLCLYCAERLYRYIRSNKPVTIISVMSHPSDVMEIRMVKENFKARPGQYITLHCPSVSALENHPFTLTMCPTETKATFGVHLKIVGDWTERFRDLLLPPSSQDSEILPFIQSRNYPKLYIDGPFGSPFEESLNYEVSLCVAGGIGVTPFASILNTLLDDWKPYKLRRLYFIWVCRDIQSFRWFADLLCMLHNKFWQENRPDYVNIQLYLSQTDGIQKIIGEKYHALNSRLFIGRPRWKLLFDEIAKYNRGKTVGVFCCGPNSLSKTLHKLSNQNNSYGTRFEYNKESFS
The target in assay [10] is NADPH oxidase 5 (Homo sapiens) (UniProt Q96PH1). Description: NOX5-dependent H2O2 signal modulators, primary screen, NOX inhibitor project, cell-based, HEK293-NOX5, Amplex Red fluorescence (AID 1161). Particulars: HEK293-NOX5, ionomycin, 45 min, higher = more signal.
NADPH oxidase 5 (Homo sapiens), sequence (Q96PH1 whole entry, looked up): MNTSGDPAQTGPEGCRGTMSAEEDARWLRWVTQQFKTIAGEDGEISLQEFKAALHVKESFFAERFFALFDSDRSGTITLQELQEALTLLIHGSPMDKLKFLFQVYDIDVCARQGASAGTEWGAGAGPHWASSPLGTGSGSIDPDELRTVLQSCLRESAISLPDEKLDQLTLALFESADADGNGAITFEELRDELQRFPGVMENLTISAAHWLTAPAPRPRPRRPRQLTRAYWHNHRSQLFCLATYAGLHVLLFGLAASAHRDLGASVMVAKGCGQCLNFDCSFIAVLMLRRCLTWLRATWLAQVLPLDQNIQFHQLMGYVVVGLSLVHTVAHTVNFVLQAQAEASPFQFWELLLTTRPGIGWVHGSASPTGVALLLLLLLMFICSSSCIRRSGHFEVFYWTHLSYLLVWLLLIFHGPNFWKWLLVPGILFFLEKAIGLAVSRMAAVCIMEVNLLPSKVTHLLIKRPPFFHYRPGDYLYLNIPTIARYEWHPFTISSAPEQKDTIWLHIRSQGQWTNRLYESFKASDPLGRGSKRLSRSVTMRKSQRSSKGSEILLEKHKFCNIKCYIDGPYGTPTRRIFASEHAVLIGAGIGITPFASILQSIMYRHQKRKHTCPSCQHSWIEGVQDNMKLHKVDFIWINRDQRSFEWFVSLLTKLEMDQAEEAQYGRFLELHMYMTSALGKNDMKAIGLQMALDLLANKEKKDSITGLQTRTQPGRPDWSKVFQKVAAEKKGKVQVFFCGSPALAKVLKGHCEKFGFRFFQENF
Assay [11] is described as follows: A549 cell viability effects, profiling panel, calcein-AM fluorescence, 48 h, basal (AID 1162). Note: test concentration not given here. The settings on record: higher = more signal.
A short description of assay [12]: adipocyte viability effects, profiling panel, cell-based, 3T3-L1 adipocytes, calcein-AM fluorescence, 48 h, basal (AID 1163). Note: test concentration not given here. Particulars: 3T3-L1 adipocytes viability, higher = more signal.
Assay [13] is described as follows: HepG2 cell viability effects, profiling panel, calcein-AM fluorescence, 48 h, basal (AID 1164). Note: test concentration not given here. The settings on record: higher = more signal.
Assay [14] can be described thus: MM1S cell viability effects, profiling panel, calcein-AM fluorescence, 48 h, basal (AID 1165).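 Note: viability of MM1S multiple myeloma cells under basal unstimulated conditions; test concentration not given here.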 Particulars: higher = more signal.
Assay [15] is described as follows: basal RPMI8226 viability, no added stimulus, profiling panel, cell-based, calcein-AM fluorescence, 48 h, PK04 Diversity Set (AID 1166).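 Note: cells grown under basal conditions without added stimulus; test concentration not given here.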 Particulars: RPMI8226 myeloma viability, higher = more signal.
The nature of assay [16]: basal HepG2 mitochondrial membrane potential changes, profiling panel, cell-based, JC-1 fluorescence, 24 h, 100 nL compound (AID 1167). Note: test concentration not given here. The settings on record: higher = more signal.
Assay [17] in a line: basal 3T3-L1 adipocyte mitochondrial potential changes, profiling panel, cell-based, JC-1 fluorescence, 3T3-L1 adipocytes, 24 h, 100 nL compound (AID 1168). Note: test concentration not given here. Particulars: JC-1 mitochondrial fluorescence, higher = more signal, called active from +8 up or from −8 down.
The nature of assay [18]: basal RPMI8226 mitochondrial membrane potential changes, profiling panel, cell-based, JC-1 fluorescence, 24 h, 100 nL compound (AID 1169). Note: test concentration not given here. The settings on record: RPMI8226 myeloma, JC-1 mitochondrial potential fluorescence, higher = more signal.
Assay [19] in a line: basal MM1S mitochondrial membrane potential changes, profiling panel, cell-based, JC-1 fluorescence, 24 h, 100 nL compound (AID 1170). Note: test concentration not given here. Particulars: higher = more signal.
Assay [20] is described as follows: A549 lung cancer cell viability effects, profiling panel, resazurin fluorescence, 24 h, PK04 Diversity Set (AID 1171). Note: test concentration not given here. Particulars: higher = more signal, called active from +8 up or from −8 down. In general terms: The colour change of resazurin is a common sign of viable cells or microbes.

NADPH oxidase 2 (Homo sapiens), sequence (P04839 whole entry, looked up): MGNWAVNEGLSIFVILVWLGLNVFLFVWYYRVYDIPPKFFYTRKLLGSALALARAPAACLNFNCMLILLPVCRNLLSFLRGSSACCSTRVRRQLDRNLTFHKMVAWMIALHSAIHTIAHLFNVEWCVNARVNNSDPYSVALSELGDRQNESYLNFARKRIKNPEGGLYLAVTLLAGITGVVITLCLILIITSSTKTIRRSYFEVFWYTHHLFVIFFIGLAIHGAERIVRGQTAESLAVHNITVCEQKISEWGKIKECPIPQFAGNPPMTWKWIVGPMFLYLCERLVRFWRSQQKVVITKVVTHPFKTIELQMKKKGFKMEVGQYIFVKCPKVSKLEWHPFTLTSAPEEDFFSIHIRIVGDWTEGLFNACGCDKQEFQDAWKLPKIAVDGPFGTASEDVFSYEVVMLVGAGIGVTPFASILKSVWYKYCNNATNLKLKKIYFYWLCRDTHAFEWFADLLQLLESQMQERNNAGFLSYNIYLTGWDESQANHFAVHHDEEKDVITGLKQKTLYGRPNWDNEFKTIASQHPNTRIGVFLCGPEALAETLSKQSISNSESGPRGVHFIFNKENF

For `C=CCC(OC(C)=O)[C@@H]1[C@@H](N(Cc2cc3ccccc3o2)C(=O)Cc2ccc(OC)cc2)c2cc(OCCCO)ccc2N1C(=O)c1ccc(-c2ccccc2)cc1` (stereo not given in full), the z-score in [1] is 1.26 (inactive); in assay [3], 2.1 (inactive); in assay [4], 0.0881 (inactive); in [5] it was 0.821 (inactive); in assay [6] it was 0.432 (inactive); in assay [7] it was 0.78. Moreover, the z-score in assay [8] was 0.125 (inactive); in assay [9], -0.964 (inactive); in assay [10], 1.56; in assay [11], 0.328; in [12], 1.05; in assay [13], 0.228. Besides, the z-score in assay [14] is -0.841; in [15] it was -1.82; in assay [16] it was 3.42; in [17], 0.182 (inactive); in assay [18] it was -0.392; in assay [19], 0.415. In assay [20], the z-score is -0.451 (inactive). The composite z-score in [2] worked out at 0.143.
For `Cc1ccccc1C(O)C1C=CC2C(=O)N(Cc3ccccc3)C(=O)C2N1n1cnnc1` (stereo not given), the z-score in [1] was -0.534 (inactive); in assay [3] it was 1.4 (inactive); in [4], 1.2 (inactive); in assay [5] it was 0.341 (inactive); in assay [6], 0.927 (inactive); in [7], -0.29. Further, the z-score in [8] is -0.4 (inactive); in assay [9], 0.1 (inactive); in assay [10] it was 0.067; in assay [11] it was -1.2; in assay [12], 0.194; in [13], -0.734. Moreover, the z-score in assay [14] was -0.742; in [15] it was 0.0991; in [16], -0.406; in [17], 0.525 (inactive); in assay [18], -0.0549; in assay [19], -0.806. Besides, the z-score in [20] is 0.0882 (inactive). In assay [2], this molecule showed a composite z-score of 0.0722.
On to `CC(C)=CCCC(C)=CC(O)C1C=CC2C(=O)N(c3ccccc3)C(=O)C2N1Nc1ccc([N+](=O)[O-])cc1` (stereo not given), for which the z-score in assay [1] is -1.41 (inactive); in [3], 8.34 (active); in assay [4], 2.3 (inactive); in assay [5] it was 1.04 (inactive); in [6] it was 1.44 (inactive); in assay [7], -0.563. In addition, the z-score in assay [8] is -0.381 (inactive); in assay [9] it was -3.41 (inactive); in [10], -0.516; in assay [11], -0.498; in [12], 0.701; in [13] it was -0.0971. Moreover, the z-score in assay [14] was -1.2; in assay [15] it was -0.186; in assay [16] it was -1.07; in assay [17], -1.44 (inactive); in assay [18], 0.417; in [19], 1.41. In addition, the z-score in assay [20] is -0.214 (inactive). Further, the composite z-score in assay [2] is -0.131.
In the case of `CC(C)CCC[C@@H](C)[C@H]1CC[C@@]2(C)C3=C(CC[C@]12C)[C@@]1(C)CC[C@H](OC(=O)c2ccc(N)cc2)C(C)(C)C1CC3` (stereo not given in full), the z-score in assay [1] was 3.27 (inactive); in assay [3], -1.05 (inactive); in assay [4], -1.26 (inactive); in [5] it was -0.492 (inactive); in [6], -2.86 (inactive); in assay [7], 1.93. For the same molecule, the z-score in assay [8] is -0.759 (inactive); in assay [9] it was 0.253 (inactive); in assay [10], 0.807; in [11] it was 1.22; in [12], 0.187; in [13], 1.06. Also, the z-score in assay [14] is -0.169; in [15], 0.814; in assay [16], 0.703; in assay [17], 0.335 (inactive); in assay [18], -0.064; in [19], -0.0494. In addition, the z-score in [20] is -0.16 (inactive). Also, the composite z-score in assay [2] was -0.278.
